A selection: hits, their analogues and other compounds. The true share with any hit is near 3.9%.
Tb PFK inh – T. brucei PFK enzyme inhibition; O15648; T. brucei PFK, ADP-Glo luminescence; Potency, µM (doses to about 57.5 µM), most hits filed as inhibitors; hit rate 0.17% among 330,000; AID 485367; further: nearly all actives have a fitted effect of over 60% in size
Target sequence (O15648 whole entry, looked up): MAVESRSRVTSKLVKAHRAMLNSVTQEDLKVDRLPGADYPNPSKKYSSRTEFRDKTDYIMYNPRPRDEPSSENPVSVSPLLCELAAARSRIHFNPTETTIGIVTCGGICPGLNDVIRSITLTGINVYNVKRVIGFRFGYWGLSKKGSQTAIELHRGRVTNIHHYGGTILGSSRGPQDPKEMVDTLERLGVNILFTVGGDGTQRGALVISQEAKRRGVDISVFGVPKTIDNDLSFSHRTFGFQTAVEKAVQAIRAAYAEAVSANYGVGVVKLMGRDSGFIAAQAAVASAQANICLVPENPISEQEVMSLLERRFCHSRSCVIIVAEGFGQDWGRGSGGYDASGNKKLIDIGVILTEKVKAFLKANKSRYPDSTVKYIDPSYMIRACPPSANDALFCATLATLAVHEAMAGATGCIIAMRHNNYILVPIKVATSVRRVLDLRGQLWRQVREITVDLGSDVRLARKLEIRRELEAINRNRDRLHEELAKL
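Activity is normalized to no-enzyme wells (full inhibition) and 1.25 nM enzyme wells (no inhibition). Reaction: 0.5 mM F6P, 0.1 mM ATP, 45 min RT, ADP-Glo luminescence; concentration-response curves fitted and classed by quality.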
VDR inh – blocks the human vitamin D receptor | P11473 | VDR-SRC2-3 peptide fluorescence polarization, 2 h | Potency, µM, actives largely listed as inhibitors | hit rate 0.93% among 400,000
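Inhibition of the VDR/SRC2-3 peptide interaction is quantified by fluorescence polarization. Compounds (23 nl, pintool) incubate with the reagents for 2 hours at ambient room temperature.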
PLK1 PBD block – blocks phosphopeptide binding to human PLK1 polo-box domain; Plk1 PBD binding of FITC phosphopeptide, fluorescence polarization; AID 720504; hit rate 2.8% among 360,000; Potency, µM, hits mostly inhibitors; further: series mostly up to about 57 µM; nearly all actives have a fitted effect of over 65% in size
BRCA1 expr up – BRCA1 expression activation. MCF7-BRCA1-FFLuc reporter, luminescence, 48 h; response scale: scaled: vehicle 0%, 10 µM genistein 100%. Potency, µM (doses to about 46.1 µM), actives largely listed as activators. hit rate 1.1% among 380,000. AID 624202; further: nearly all actives have a fitted effect of over 80% in size
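Reporter cells (MCF7, BRCA1 promoter-firefly luciferase) received library compounds across a concentration series for 48 h. End-point luminescence was measured and concentration-effect curves derived after normalization.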
Each line names hits and unclear results; the compound was inactive in the other large screens. The call rests on the fitted dose curve; in most records, active means well fitted curve in the direction sought with a large enough effect; inconclusive means small, poorly fitted or top-dose-only effect, or another doubt; inactive means no such curve, though single readings can be large; an effect the other way counts as inactive or inconclusive.

COc1cccc(CNC(=O)CCNS(=O)(=O)c2ccc3c(c2)CC(C)N3C(C)=O)c1 (centres undefined)	VDR inh inconclusive, PLK1 PBD block 27µM
CCC(C(=O)N1CCN(Cc2ccc3c(c2)OCO3)CC1)n1nnc2ccccc2c1=O (centres undefined)	none (no result: Tb PFK inh, VDR inh)
COc1ccc(NC(=O)CSc2nc(N3CCCCC3)nc(N3CCCCC3)n2)cc1	none
COc1cccc(OC)c1C(=O)Nc1nnc(-c2cccs2)s1	PLK1 PBD block 17µM
CCCc1cc(=O)oc2cc(C)cc(OCC(=O)NCCCN3CCCC3=O)c12	none
COCc1[nH]nc2c1C(c1ccsc1)C(C#N)=C(N)O2 (centres undefined)	PLK1 PBD block 27µM
Cc1cccc(C)c1NC(=O)C(=O)NCC(c1ccc2c(c1)OCO2)N1CCOCC1 (centres undefined)	none (no result: Tb PFK inh, PLK1 PBD block, BRCA1 expr up)
CC(Oc1ccc(Cl)cc1Cl)c1nc(-c2ccc(NC(=O)c3cccnc3)cc2)no1 (centres undefined)	none
CSCc1nnc(NC(=O)c2ccc(S(=O)(=O)N(C)C)cc2)o1	PLK1 PBD block 13µM
O=C(c1cc(C2CCCCN2S(=O)(=O)Cc2ccccc2)on1)N1CCOCC1 (centres undefined)	none (no result: Tb PFK inh, VDR inh)
COCc1nnc(NC(=O)c2cc(OC)c(OC)cc2[N+](=O)[O-])s1	PLK1 PBD block 29.9µM
Cc1ccccc1NC(=O)c1ccc2c(c1)C(=O)N(CC(C)C)C2=O	none
Cc1ccccc1Oc1nc2c(C)cccn2c(=O)c1/C=C(\C#N)C(=O)NC1CCS(=O)(=O)C1 (centres undefined)	VDR inh 39.8µM
O=S(=O)(CCSc1ccccn1)c1nc2ccccc2s1	VDR inh inconclusive, PLK1 PBD block 6.7µM
COC(=O)c1ccn(CSc2cc(Cl)ccc2Cl)n1	PLK1 PBD block 24µM
Cc1ccc(N(C(C)C(=O)Nc2ccc3c(c2)OCO3)S(C)(=O)=O)cc1 (centres undefined)	VDR inh inconclusive, PLK1 PBD block 3µM
O=C(CSc1c2c(nc3cc(Cl)ccc13)CCCC2)NCCN1CCOCC1	VDR inh inconclusive
CC(C)(C(=O)N1CCC1(C)C(=O)NS(=O)(=O)c1ccc(C#N)cc1)c1ccccc1 (centres undefined)	none (no result: Tb PFK inh, VDR inh)
O=C(c1ccco1)N1CCN(c2ccc(Cl)cc2)CC1	BRCA1 expr up 11.2µM
CC(C)[C@H]1COCCS(=O)(=O)N1Cc1ccccc1	none (no result: Tb PFK inh)
O=C(c1ccc(S(=O)(=O)Cc2cc(F)ccc2F)c([N+](=O)[O-])c1)N1CCOCC1	PLK1 PBD block 26.7µM (no result: Tb PFK inh, VDR inh)
C=C(C)CNC(=S)Nc1sc2c(c1C(=O)OCC)CC(C)(C)OC2	VDR inh inconclusive, PLK1 PBD block 19µM
O=S1(=O)CC(N2CCN(c3ccccn3)CC2)CN1C1CCCCC1 (centres undefined)	none (no result: Tb PFK inh, VDR inh)
COCCSc1nnc(NC(=O)C(C)(C)C)s1	BRCA1 expr up 5.62µM
CCCCNC(=O)c1sc2ncnc(N3CCc4ccccc4C3)c2c1C	VDR inh inconclusive, PLK1 PBD block 26.7µM
CC1Cc2ccccc2N1C(=O)CNc1cccc(S(=O)(=O)N2CCCC2)c1 (centres undefined)	VDR inh 25µM, PLK1 PBD block 3.8µM
CN1CCN(c2ncnc3ccc(-c4cccnc4)cc23)CC1	none (no result: Tb PFK inh, PLK1 PBD block, BRCA1 expr up)
CCc1cc2c(cc3c(=O)n(CC(=O)NC4CCC(C)CC4)nc(CC)n32)s1 (centres undefined)	none (no result: Tb PFK inh, PLK1 PBD block, BRCA1 expr up)
COc1ccc2c(c1)C=C(C(=O)OCc1cccnc1)CO2	PLK1 PBD block 26.7µM
Cn1cc(Cl)c(C(=O)OCC(=O)Nc2nc(-c3ccc(Br)cc3)cs2)n1	BRCA1 expr up 11µM
COc1cccc(OC)c1C(=O)Nc1cccc(-c2nc3cc(C)cc(C)c3o2)c1	none (no result: Tb PFK inh, PLK1 PBD block)
COc1ccc2[nH]cc(C(=O)CNc3nccs3)c2c1	none (no result: Tb PFK inh, VDR inh, PLK1 PBD block)
O=C(NCCCc1ccccc1)c1ccc([N+](=O)[O-])cc1Cl	BRCA1 expr up 10µM
Cc1ccc(NC(=O)CN(C)S(=O)(=O)c2cccc3cccnc23)cc1C	none
CCOC(=O)CC(=O)CSc1nc2ccccc2c(=O)n1CCc1ccc(S(N)(=O)=O)cc1	none (no result: Tb PFK inh, PLK1 PBD block, BRCA1 expr up)
Cc1ccc(CNC(=O)/C=C/[C@H]2O[C@@H](n3cc(C)c(=O)[nH]c3=O)C[C@@H]2O)o1	none (no result: Tb PFK inh, VDR inh)
CCC(=O)Nc1c(S(=O)(=O)c2ccccc2)c2nc3ccccc3nc2n1C(C)c1ccccc1 (centres undefined)	none
Cc1ccc(N/N=C/c2ccncc2)cc1	BRCA1 expr up 6.3µM
O=C(O)Cc1sc(-c2ccc(Cl)cc2)nc1-c1ccccc1	VDR inh inconclusive, PLK1 PBD block 24µM
Cn1c(=O)c2c([nH]c(=S)n2Cc2ccc(Cl)cc2)n(C)c1=O	VDR inh 79.4µM, PLK1 PBD block 10.6µM
CCCSc1nc(-c2ccccc2)[nH]c1S(=O)(=O)c1ccc(C)cc1	none (no result: Tb PFK inh, PLK1 PBD block, BRCA1 expr up)
O=[N+]([O-])c1cc2c(cc1CN1CCN(c3ccccc3F)CC1)OCO2	none
Cc1cc(C)c2nc(N3CCCN(C(=O)c4ccco4)CC3)c(C#N)cc2c1	VDR inh 79.4µM, PLK1 PBD block inconclusive
CCOc1ccc(/C=C2/SC(=O)NC2=S)cc1	PLK1 PBD block inconclusive
CCOC(=O)CSC1=C(C#N)C(c2sccc2C)C(C(C)=O)=C(C)N1 (centres undefined)	PLK1 PBD block 26.7µM
CCc1nnc(SCC(=O)Nc2ccc(F)cc2F)c2cc3sc(C)cc3n12	none (no result: Tb PFK inh, PLK1 PBD block, BRCA1 expr up)
CN1C(=O)C(=O)/C(=C(/O)c2ccc(Br)cc2)C1c1ccccc1F (centres undefined)	PLK1 PBD block 33.6µM
COC(=O)CCS(=O)(=O)c1nc(-c2ccccc2)cc(C(F)(F)F)n1	VDR inh 20µM, PLK1 PBD block 21.2µM
CCOC(=O)C1=C(COC(=O)c2cccc(N(C)C)c2)NC(=O)NC1C (centres undefined)	BRCA1 expr up 4.5µM
N#CC(Sc1ccccn1)c1ccc(Cl)cc1 (centres undefined)	VDR inh inconclusive, PLK1 PBD block 7.5µM
CCCCn1c(NS(=O)(=O)c2ccccc2)c(S(=O)(=O)c2ccc(C)cc2)c2nc3ccccc3nc21	VDR inh 50µM, PLK1 PBD block 27µM
COC(=O)C1(C)C=C(Nc2ccc(OC)cc2)C(=O)N1c1ccc(OC)cc1 (centres undefined)	none (no result: Tb PFK inh, PLK1 PBD block, BRCA1 expr up)
Cc1cc(OC(C)C(=O)NCc2ccccn2)c2c(C)cc(=O)oc2c1 (centres undefined)	PLK1 PBD block 26.7µM
CCOC(=O)c1c(NC(=O)c2ccc(C)cc2)sc2c1CC(C)(C)OC2	PLK1 PBD block 24µM
